Assay results from PubChem BioAssay AID1159580 (chemical genetic matrix, 2015).
About 2,000 (36%) of roughly 5,500 compounds were called active. Inconclusive results (about 18%) are left out. Rule as the data show it: active = normalized growth mostly below about 0.91 (no sharp cut-off); inconclusive = no clear call, values can overlap the other calls; inactive = mostly above about 0.92. The list shows a part of the results.

Assay: chemical genetic growth profiling, strain panel (AID 1159580);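 also: tested at 20 µM; growth read once vehicle control cultures reached saturation at 30 °C; 1 = growth at the plate median or of vehicle wells; lower values mean less growth of the strain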
Conditions: growth OD
[1] = S. cerevisiae deletion strains, locus YAL013W, strain DEP1, stronger effect = lower value
[2] = S. cerevisiae deletion strains, locus YBR229C, strain ROT2, stronger effect = lower value
[3] = S. cerevisiae deletion strains, locus YDL101C, strain DUN1, stronger effect = lower value
[4] = S. cerevisiae deletion strains, locus YDL134C, strain PPH21, stronger effect = lower value
[5] = S. cerevisiae deletion strains, locus YDR150W, strain NUM1, stronger effect = lower value
[6] = S. cerevisiae deletion strains, locus YEL061C, strain CIN8, stronger effect = lower value
[7] = S. cerevisiae deletion strains, locus YGR078C, strain PAC10, stronger effect = lower value
[8] = S. cerevisiae deletion strains, locus YHR030C, strain SLT2, stronger effect = lower value
[9] = S. cerevisiae deletion strains, locus YHR087W, strain rtc3, stronger effect = lower value
[10] = S. cerevisiae deletion strains, locus YJR043C, strain POL32, stronger effect = lower value
[11] = S. cerevisiae deletion strains, locus YJR075W, strain HOC1, stronger effect = lower value
[12] = S. cerevisiae deletion strains, locus YKL190W, strain CNB1, stronger effect = lower value
[13] = S. cerevisiae deletion strains, locus YLR039C, strain RIC1, stronger effect = lower value
[14] = S. cerevisiae deletion strains, locus YLR058C, strain SHM2 (second series), stronger effect = lower value
[15] = S. cerevisiae deletion strains, locus YLR085C, strain ARP6, stronger effect = lower value
[16] = S. cerevisiae deletion strains, locus YLR262C, strain YPT6, stronger effect = lower value
[17] = S. cerevisiae deletion strains, locus YML094W, strain GIM5, stronger effect = lower value
[18] = S. cerevisiae deletion strains, locus YMR219W, strain ESC1, stronger effect = lower value
[19] = S. cerevisiae deletion strains, locus YMR263W, strain SAP30, stronger effect = lower value
[20] = S. cerevisiae deletion strains, locus YNL153C, strain GIM3, stronger effect = lower value
[21] = S. cerevisiae deletion strains, locus YNL298W, strain CLA4 (second series), stronger effect = lower value
[22] = S. cerevisiae deletion strains, locus YNL322C, strain KRE1, stronger effect = lower value
[23] = S. cerevisiae deletion strains, locus YNR030W, strain Alg12, stronger effect = lower value
[24] = S. cerevisiae deletion strains, locus YOL006C, strain TOP1, stronger effect = lower value
[25] = S. cerevisiae deletion strains, locus YPL055C, strain LGE1, stronger effect = lower value
[26] = S. cerevisiae deletion strains, locus YPL241C, strain CIN2, stronger effect = lower value
[27] = S. cerevisiae deletion strains, locus YPR135W, strain CTF4, stronger effect = lower value

Measured: normalized growth

Nc1ccccc1SCC(=O)Nc1c(F)cccc1F
active: [13] 0.672 | [16] 0.595
inactive: [1] 0.982 | [2] 0.998 | [3] 0.979 | [4] 1.04 | [5] 0.977 | [6] 1.03 | [7] 1 | [8] 0.938 | [9] 1.05 | S. cerevisiae deletion strains, locus YJL187C, strain SWE1, stronger effect = lower value 1.03 | [10] 0.975 | [11] 1.01 | [12] 1.01 | [14] 1.02 | [15] 0.985 | [17] 0.955 | [18] 0.998 | [19] 1.01 | [20] 1.01 | [21] 1.03 | [22] 1 | [23] 1 | [24] 0.903 | [25] 0.994 | [26] 0.977 | [27] 1.02 | S. cerevisiae strains, strain wild type, stronger effect = lower value 1.01

O=C(Nc1ccccc1F)C(Cl)Cl
inactive: [1] 0.999 | [2] 0.989 | S. cerevisiae deletion strains, locus YCL061C, strain MRC1, stronger effect = lower value 1 | [3] 0.994 | [4] 0.967 | [5] 1.01 | [6] 1.01 | [7] 0.975 | [8] 1.07 | [9] 0.981 | [10] 0.997 | [11] 0.971 | [12] 0.981 | [13] 1.16 | [14] 0.987 | [15] 0.991 | [16] 1.14 | [17] 0.992 | [18] 0.991 | [19] 0.995 | [20] 1.02 | [21] 0.984 | [22] 0.987 | [23] 0.976 | [24] 1.02 | [25] 0.962 | [26] 0.977 | [27] 0.99

O=C(NC(=O)c1c(F)cccc1Cl)OCc1ccc(Cl)cc1Cl
active: [8] 0.63 | S. cerevisiae deletion strains, locus YLR113W, strain HOG1, stronger effect = lower value 0.71 | S. cerevisiae deletion strains, locus YPL256C, strain CLN2, stronger effect = lower value 0.711
inactive: S. cerevisiae deletion strains, locus YAR019C, strain CDC15, stronger effect = lower value 0.987 | S. cerevisiae deletion strains, locus YBL105C, strain PKC1, stronger effect = lower value 0.981 | S. cerevisiae deletion strains, locus YBR135W, strain CKS1, stronger effect = lower value 0.975 | S. cerevisiae deletion strains, locus YBR136W, strain MEC1, stronger effect = lower value 0.984 | S. cerevisiae deletion strains, locus YBR160W, strain CDC28, stronger effect = lower value 0.976 | S. cerevisiae deletion strains, locus YDL017W, strain CDC7, stronger effect = lower value 0.99 | S. cerevisiae deletion strains, locus YDL028C, strain MPS1, stronger effect = lower value 0.978 | [3] 0.989 | S. cerevisiae deletion strains, locus YDL108W, strain KIN28, stronger effect = lower value 0.976 | S. cerevisiae deletion strains, locus YDL132W, strain cdc53, stronger effect = lower value 0.984 | S. cerevisiae deletion strains, locus YDL214C, strain PRR2, stronger effect = lower value 0.879 | S. cerevisiae deletion strains, locus YDR052C, strain DBF4, stronger effect = lower value 0.978 | S. cerevisiae deletion strains, locus YDR054C, strain cdc34, stronger effect = lower value 0.979 | S. cerevisiae deletion strains, locus YDR226W, strain ADK1, stronger effect = lower value 0.983 | S. cerevisiae deletion strains, locus YDR477W, strain SNF1, stronger effect = lower value 0.915 | S. cerevisiae deletion strains, locus YER123W, strain YCK3, stronger effect = lower value 0.848 | S. cerevisiae deletion strains, locus YER133W, strain GLC7, stronger effect = lower value 0.893 | S. cerevisiae deletion strains, locus YFL009W, strain cdc4, stronger effect = lower value 0.985 | S. cerevisiae deletion strains, locus YFL029C, strain CAK1, stronger effect = lower value 0.987 | S. cerevisiae deletion strains, locus YFR003C, strain YPI1, stronger effect = lower value 0.98 | S. cerevisiae deletion strains, locus YFR019W, strain FAB1, stronger effect = lower value 0.941 | S. cerevisiae deletion strains, locus YFR028C, strain CDC14, stronger effect = lower value 0.988 | S. cerevisiae deletion strains, locus YGR040W, strain KSS1, stronger effect = lower value 0.9 | S. cerevisiae deletion strains, locus YGR052W, strain FMP48, stronger effect = lower value 0.9 | S. cerevisiae deletion strains, locus YGR092W, strain DBF2, stronger effect = lower value 0.831 | S. cerevisiae deletion strains, locus YHR079C, strain IRE1, stronger effect = lower value 0.873 | S. cerevisiae deletion strains, locus YHR082C, strain KSP1, stronger effect = lower value 0.95 | S. cerevisiae deletion strains, locus YHR205W, strain SCH9, stronger effect = lower value 0.731 | S. cerevisiae deletion strains, locus YIL147C, strain SLN1, stronger effect = lower value 0.986 | S. cerevisiae deletion strains, locus YJL095W, strain BCK1, stronger effect = lower value 0.845 | S. cerevisiae deletion strains, locus YJL128C, strain PBS2, stronger effect = lower value 0.927 | S. cerevisiae deletion strains, locus YJL157C, strain FAR1, stronger effect = lower value 0.878 | S. cerevisiae deletion strains, locus YJR016C, strain ILV3, stronger effect = lower value 0.974 | S. cerevisiae deletion strains, locus YJR066W, strain TOR1 (second series), stronger effect = lower value 0.869 | S. cerevisiae deletion strains, locus YJR066W, strain TOR1, stronger effect = lower value 0.884 | S. cerevisiae deletion strains, locus YKL048C, strain ELM1, stronger effect = lower value 0.905 | S. cerevisiae deletion strains, locus YKL067W, strain YNK1, stronger effect = lower value 0.9 | S. cerevisiae deletion strains, locus YKL101W, strain HSL1, stronger effect = lower value 0.863 | S. cerevisiae deletion strains, locus YKL193C, strain SDS22, stronger effect = lower value 0.985 | S. cerevisiae deletion strains, locus YKL203C, strain TOR2, stronger effect = lower value 0.914 | S. cerevisiae deletion strains, locus YLR133W, strain CKI1, stronger effect = lower value 0.876 | S. cerevisiae deletion strains, locus YLR403W, strain SFP1, stronger effect = lower value 0.854 | S. cerevisiae deletion strains, locus YML070W, strain DAK1, stronger effect = lower value 0.858 | S. cerevisiae deletion strains, locus YMR001C, strain CDC5, stronger effect = lower value 0.985 | S. cerevisiae deletion strains, locus YMR205C, strain PFK2 (second series), stronger effect = lower value 0.906 | S. cerevisiae deletion strains, locus YMR277W, strain FCP1, stronger effect = lower value 0.98 | S. cerevisiae deletion strains, locus YNL006W, strain LST8, stronger effect = lower value 0.983 | S. cerevisiae deletion strains, locus YNL020C, strain ARK1, stronger effect = lower value 0.818 | S. cerevisiae deletion strains, locus YNL161W, strain CBK1, stronger effect = lower value 0.974 | S. cerevisiae deletion strains, locus YNL183C, strain NPR1, stronger effect = lower value 0.875 | S. cerevisiae deletion strains, locus YNL207W, strain RIO2, stronger effect = lower value 0.966 | S. cerevisiae deletion strains, locus YNL222W, strain SSU72, stronger effect = lower value 0.978 | S. cerevisiae deletion strains, locus YNL307C, strain MCK1 (second series), stronger effect = lower value 0.828 | S. cerevisiae deletion strains, locus YOL078W, strain AVO1, stronger effect = lower value 0.983 | S. cerevisiae deletion strains, locus YOL136C, strain PFK27, stronger effect = lower value 0.851 | S. cerevisiae deletion strains, locus YOR061W, strain CKA2, stronger effect = lower value 0.899 | S. cerevisiae deletion strains, locus YOR119C, strain RIO1, stronger effect = lower value 0.961 | S. cerevisiae deletion strains, locus YOR231W, strain MKK1, stronger effect = lower value 0.835 | S. cerevisiae deletion strains, locus YOR329C, strain SCD5, stronger effect = lower value 0.978 | S. cerevisiae deletion strains, locus YPL031C, strain PHO85, stronger effect = lower value 0.887 | S. cerevisiae deletion strains, locus YPL153C, strain RAD53, stronger effect = lower value 0.914 | S. cerevisiae deletion strains, locus YPL204W, strain HRR25, stronger effect = lower value 0.867 | S. cerevisiae deletion strains, locus YPL209C, strain IPL1, stronger effect = lower value 0.979 | S. cerevisiae deletion strains, locus YPR025C, strain CCL1, stronger effect = lower value 0.976 | S. cerevisiae deletion strains, locus YPR106W, strain ISR1, stronger effect = lower value 0.966 | S. cerevisiae deletion strains, locus YPR111W, strain DBF20, stronger effect = lower value 0.949 | S. cerevisiae deletion strains, strain NNK1, stronger effect = lower value 0.977 | S. cerevisiae deletion strains, strain TSCII, stronger effect = lower value 0.979
